# Measured values published in PubChem BioAssay (NCI).
# This is part of a sample that, as a whole, favours compounds with a hit. Of some 79,000 tested, about 15% had one in any assay. Values without a mark were called inactive. Calls of active or inactive are those of the source. No stated cut-off is given here; in the data, active means growth inhibition above about 70%; inactive means the rest.
# Assays:
# [1] = NCI Yeast Anticancer Drug Screen. Data for the rad50 strain (AID 155);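 further: 0% = growth of vehicle-only cultures of the same strain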; details: S. cerevisiae rad50 strain growth inhibition, active compounds read high
# Outline: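 Readout: growth inhibition relative to vehicle-treated cultures. Compound exposure was carried out in a genetically defined yeast strain deficient in DNA damage repair.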
# [2] = NCI Yeast Anticancer Drug Screen. Data for the mec2-1 strain (AID 157); details: S. cerevisiae mec2-1 strain, active compounds read high
# Outline: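 Each compound was tested on mec2-1 yeast, a strain altered in DNA damage repair or cell cycle control. Growth inhibition is reported relative to vehicle.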
# [3] = NCI Yeast Anticancer Drug Screen. Data for the sgs1 mgt1 strain (AID 161);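 further: 0% = growth of cultures given vehicle only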; details: S. cerevisiae sgs1 mgt1 strain, active compounds read high
# Outline: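 Genetically altered yeast, compound exposure, growth inhibition relative to vehicle.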
# [4] = NCI Yeast Anticancer Drug Screen. Data for the cln2 rad14 strain (AID 165);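 further: 0% = growth equal to vehicle treated cultures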; details: S. cerevisiae cln2 rad14 strain, active compounds read high
# Outline: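 Test compounds were added to cln2 rad14 yeast cultures; inhibition of growth was then determined by comparison with vehicle treatment.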
# [5] = NCI Yeast Anticancer Drug Screen. Data for the bub3 strain (AID 167); details: S. cerevisiae bub3 mutant strain, active compounds read high
# Outline: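 Readout: yeast growth inhibition, expressed relative to vehicle-only wells. The test organism is a mutant strain from a panel with lesions in DNA repair or checkpoint genes.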
# [6] = NCI Yeast Anticancer Drug Screen. Data for the mlh1 rad18 strain (AID 175); details: S. cerevisiae mlh1 rad18 strain growth inhibition, active compounds read high
# Outline: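 Inhibition values reflect reduced growth of mutant yeast versus vehicle-treated controls following compound exposure; the mutations affect DNA damage repair.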
# [7] = at 5.0 µM (retest, dose inferred, filed as 0.5)
# [8] = at 50.0 µM (retest, dose inferred, filed as 5.0)
SMILES,"growth inhibition [1, 7] [%]","growth inhibition [1, 8]",growth inhibition ([1]; at 50.0 µM),"growth inhibition [2, 7]","growth inhibition [2, 8]",growth inhibition ([2]; at 50.0 µM),"growth inhibition [3, 7]","growth inhibition [3, 8]",growth inhibition ([3]; at 50.0 µM),"growth inhibition [4, 7]","growth inhibition [4, 8]",growth inhibition ([4]; at 50.0 µM),"growth inhibition [5, 7]","growth inhibition [5, 8]",growth inhibition ([5]; at 50.0 µM),"growth inhibition [6, 7]","growth inhibition [6, 8]",growth inhibition ([6]; at 50.0 µM)
O=c1oc(-c2ccccc2)nc2ccccc12,4,41%,76.5% (active),4%,17%,31.2%,0%,9%,58.9%,4%,4%,27.5%,0%,11%,38.9%,-4%,20%,42.8%
CCN(CC)c1ccc(NC(C(=O)c2ccc(Cl)cc2)c2ccc(Cl)cc2)cc1 (centres undefined),-7,-10%,91.3% (active),-2%,-10%,91.2% (active),-6%,-9%,96.2% (active),2%,-11%,93.3% (active),-1%,8%,86.3% (active),-2%,-8%,95.6% (active)
Nc1c(Cl)nc(C(F)(F)F)nc1NCc1ccccc1,60,99% (active),39.7%,99% (active),99% (active),8.25%,97% (active),99% (active),1.45%,99% (active),99% (active),-48.1%,99% (active),99% (active),23.7%,91% (active),99% (active),5.35%
CC(CCC(=O)O)[C@H]1CCC2[C@@H]3CC(O)[C@@H]4CC(O)CC[C@]4(C)C3CC[C@@]21C (some centres undefined),-5,44%,75.4% (active),-10%,58%,74.5% (active),5%,64%,77.3% (active),14%,70% (active),76.2% (active),-6%,84% (active),50.5%,-8%,71% (active),67.7%
CCOC(=O)CC(N)CC(=O)OCC,-142,-157%,94.8% (active),-47%,-49%,39.1%,-56%,-64%,-1.35%,-53%,-53%,-4.7%,-67%,-79%,75.2% (active),-110%,-113%,44.5%
COC(=O)C1c2cc3c(c(O)c2CCC1(C)O)C(=O)c1c(O)cc2c(c1C3=O)OC1OC2(C)C(O)C(N(C)C)C1O (centres undefined),19,63%,91.9% (active),28%,59%,86.3% (active),12%,58%,92.6% (active),15%,73% (active),69.3%,72% (active),90% (active),83.8% (active),36%,98% (active),93% (active)
CC1CCN(c2cc(-c3cc4ccccc4o3)oc(=O)c2C#N)CC1,7,1%,66.5%,2%,3%,56.7%,3%,0%,68.5%,7%,-1%,33.1%,2%,-1%,39.9%,-5%,3%,74.7% (active)
COc1cc(NCCCCCCCC2CCCCN2)c2ncccc2c1 (centres undefined),-1,95% (active),86.2% (active),6%,96% (active),79% (active),11%,98% (active),98.5% (active),0%,94% (active),96.5% (active),0%,88% (active),98.5% (active),32%,96% (active),98.4% (active)
CC1=C(C(=O)Nc2ccc(Cl)c(Cl)c2)C(c2ccco2)C(C(=O)Nc2ccc(Cl)c(Cl)c2)=C(C)N1,41,41%,88.7% (active),22%,22%,87.7% (active),-4%,-4%,89.3% (active),24%,24%,88.2% (active),10%,10%,89% (active),36%,36%,87.6% (active)
C(=C/c1cnnc2ccccc12)/c1ccccn1,5,79% (active),67.2%,8%,43%,6.2%,6%,44%,14.8%,0%,42%,45.8%,-7%,28%,-4.45%,1%,42%,38.4%
Cc1nn(-c2ccc(S(=O)(=O)[O-])cc2)c([O-])c1N=[N+](C)c1ccc(-c2ccc(N=Nc3ccc4c(S(=O)(=O)[O-])cc(S(=O)(=O)[O-])c(N)c4c3[O-])c([O-])c2)cc1[O-].[Cu+2].[Cu+2].[Na+],6,-15%,-26.5%,-3%,-17%,18.9%,6%,-15%,-19.4%,-7%,-28%,64.5%,-9%,-11%,-60.1%,-9%,-4%,17.6%
O=C(O)c1ccccc1-c1c2cc(I)c(=O)c(I)c-2oc2c(I)c(O)c(I)cc12,20,98% (active),98.9% (active),15%,99% (active),99.5% (active),12%,97% (active),99.2% (active),5%,98% (active),99% (active),2%,98% (active),98.9% (active),34%,99% (active),98.8% (active)
C=C1C(C2(C)C(OC(C)=O)CC(=O)OC(C)(COC(C)=O)C2CC(=O)OC)C(OC=O)C(OC(=O)C(O)C(C)CC)C2(C)C(c3ccoc3)CC(=O)C12O (centres undefined),-15,-28%,76.9% (active),-5%,-16%,68.7%,4%,-32%,57.5%,-6%,0%,81.5% (active),-36%,-23%,79.8% (active),-2%,-53%,90% (active)
COc1ccc(Oc2cc3c[n+](C)ccc3cc2OC)cc1,4,90% (active),99% (active),-3%,57%,99% (active),-3%,91% (active),99.4% (active),2%,70% (active),98% (active),0%,90% (active),98% (active),15%,88% (active),98.8% (active)
Fc1ccc(CSC(=S)Nc2cccc(C(F)(F)F)c2)cc1,10,99% (active),99.6% (active),9%,100% (active),99.8% (active),12%,100% (active),99.7% (active),3%,99% (active),99.5% (active),-2%,100% (active),99.7% (active),7%,99% (active),99.5% (active)
COC(=O)[C@@]12OC[C@]34[C@H]([C@@H](O)[C@@H]1O)[C@@]1(C)CC(=O)C(OC(=O)CC(=O)OC5=C(C)[C@@H]6C[C@H]7OC(=O)[C@H](OC(=O)/C=C(\C)C(C)C)[C@H]8[C@]9(C(=O)OC)OC[C@]78[C@H]([C@@H](O)[C@@H]9O)[C@@]6(C)CC5=O)=C(C)[C@@H]1C[C@H]3OC(=O)[C@H](OC(=O)/C=C(\C)C(C)C)[C@@H]24,45,98% (active),90.3% (active),43%,99% (active),92.3% (active),42%,98% (active),92.5% (active),49%,98% (active),89.6% (active),57%,99% (active),92.2% (active),58%,97% (active),84.5% (active)
Cc1ccc(S(=O)(=O)NC2(C=O)CCC(C(C)(C)C)CC2)cc1 (centres undefined),15,86% (active),77.7% (active),20%,88% (active),68.4%,25%,84% (active),82% (active),20%,92% (active),77.5% (active),19%,88% (active),84.7% (active),37%,95% (active),81% (active)
CCCCCCCCCCCCCCCCNC(=O)/C(=C\c1ccccc1O)NC(=O)c1ccccc1,0,6%,66.2%,-8%,-2%,35.1%,0%,14%,71.7% (active),33%,-20%,27.3%,2%,8%,73.7% (active),18%,-6%,67.6%
